Bioassay records (PubChem BioAssay)
Compounds with a hit are over-represented: about 6.9% of the library has one in this group of screens.
MCF10A rerep: DNA re-replication induction in MCF 10a cells; 2.9% of 350,000 active; Potency, µM (series often up to 46.1 µM), for inactives: at the top dose activity, positive = re-replication, actives largely listed as activators; MCF 10A DNA re-replication, Hoechst nuclear intensity, 48 h; AID 624296; further: potency means the concentration at half of the fitted maximal effect; % of control where 0% means no effect; nearly all actives have a fitted effect of over 50% in size
IL-1B inflam inh: inflammasome signaling inhibition, IL-1 beta readout | AID 743279 | THP-1 LPS/ATP IL-1B secretion, AlphaLISA, 16 h; stronger effect = lower value | 4.7% of 360,000 active | activity change, % at 57.5 µM; in the data active means activity change below about -50%; inconclusive means mostly about -30% to -49%; further: on the % scale 0 is the no-effect control and ±100 the full control effect
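THP-1 cells pretreated 1 hr with compounds (up to 57.5 uM final), then stimulated with LPS (250 ng/mL final) plus ATP (1.25 mM final); secreted IL-1B measured by AlphaLISA after 16 hr, decreased signal indicating inhibition.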
SW480 rereplic: induces DNA re-replication in SW480 colon adenocarcinoma cells; SW480 DNA re-replication, Hoechst DNA content imaging, 48 h; Potency, µM (series often up to 46.1 µM), for the others: top-dose re-replication activation, hits mostly activators; 1.8% of 340,000 active; AID 624297; further: potency means the concentration at half of the fitted maximal effect; % of control where 0% means no effect; nearly all actives have a fitted effect of over 55% in size
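Readout is total intensity of Hoechst-stained nuclei, excited at 405 nm and collected at 500-530 nm. Compound treatment lasted 48 hr at 37 C in 5% CO2 before staining.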
Vif-APOBEC3G blk: blocks the Vif interaction with human APOBEC3G. Q9HC16. HeLa A3G-eYFP + Vif (tagged APOBEC3G with the HIV-1 protein that degrades it), YFP fluorescence, overnight. Potency, µM (highest dose often 46.1 µM), for inactives: at the top dose activity, negative = active, hits mostly inhibitors. 0.076% of 410,000 active. AID 602310; further: potency means the concentration at half of the fitted maximal effect; on the % scale 0 is the no-effect control and ±100 the full control effect; nearly all actives have a fitted effect of over 60% in size
Target sequence (Q9HC16 whole entry, looked up): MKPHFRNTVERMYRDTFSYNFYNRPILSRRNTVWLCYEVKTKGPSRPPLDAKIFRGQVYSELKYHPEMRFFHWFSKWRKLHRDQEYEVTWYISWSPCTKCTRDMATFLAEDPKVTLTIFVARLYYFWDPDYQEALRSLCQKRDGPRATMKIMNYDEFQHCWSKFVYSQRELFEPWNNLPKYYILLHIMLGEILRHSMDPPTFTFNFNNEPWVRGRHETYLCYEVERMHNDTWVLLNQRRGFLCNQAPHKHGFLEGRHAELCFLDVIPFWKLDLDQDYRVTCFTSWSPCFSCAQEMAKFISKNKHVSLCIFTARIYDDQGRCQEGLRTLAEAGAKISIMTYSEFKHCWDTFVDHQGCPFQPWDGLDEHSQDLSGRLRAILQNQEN
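Read-out is eYFP fluorescence (Ex 488/Em 500-530) from Vif-expressing HeLa A3G-eYFP cells; more signal means A3G escaped Vif-mediated degradation. Cells plated overnight, compound pinned in, incubated overnight at 37 deg C.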
Giardia killer: kills Giardia lamblia | activity change, % at 7.66 µM, hits read low | Giardia lamblia trophozoite viability | 0.15% of 340,000 active; in the data active means activity change below about -80%; inconclusive means between about -30% and that limit;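 further: parasites exposed to compound for two days anaerobically before the ATP read; on the % scale 0 is the no-effect control and ±100 the full control effect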
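Anaerobic 48 hrs incubation at 37 deg C of 100 trophozoites/well with test compounds; ATPLite 1-Step luminescence, 15-30 min RT, reports cellular ATP as viability.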
Vif-APOBEC3F blk: blocks the Vif interaction with APOBEC3F; 0.2% of 390,000 active; AID 602313; HeLa A3F-eYFP + Vif (tagged APOBEC3F with the HIV-1 protein that degrades it), YFP fluorescence increase; Potency, µM (top dose mostly 46.1 µM), for the others: at the top dose activity, negative = active; further: potency means the concentration at half of the fitted maximal effect; % of control where 0% means no effect; nearly all actives have a fitted effect of over 65% in size
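HeLa cells stably expressing Vif plus C-terminally eYFP-tagged A3F were seeded, incubated overnight at 37 deg C, dosed with compound, incubated overnight again at 37 deg C. Yellow fluorescence (Ex 488/Em 500-530) reported blocked Vif-mediated A3F-eYFP degradation.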
Starred values were filed as active, the others as inactive; ? = inconclusive; . = no result given; [ ] = another dose, or the depositor's remark. Unless noted, the call rests on the fitted dose curve; in most records, active means well fitted curve in the direction sought with a large enough effect; inconclusive means small, poorly fitted or top-dose-only effect, or another doubt; inactive means no such curve, though single readings can be large; an effect the other way counts as inactive or inconclusive.

SMILES	MCF10A rerep	IL-1B inflam inh	SW480 rereplic	Vif-APOBEC3G blk	Giardia killer	Vif-APOBEC3F blk
O=C(Nc1ccc(NC(=O)c2ccc([N+](=O)[O-])o2)cc1Cl)c1ccco1	9.2µM*	.	2.1µM*	-12%	-92*	-5%
Cc1nc(/C=C\C(=O)O)c2cc(C)oc2n1	7%	-66*	-6%	2%	-6	-5%
COc1ccccc1C1CC(c2ccccc2)=NN1S(=O)(=O)c1ccccc1 (stereo not given)	14%	15	7%	-5%	-23	2%
COc1ccc(CC(=O)Nc2sc3c(c2C(=O)Nc2cccc(Cl)c2)CCCCC3)cc1	.	.	.	-9%	.	0%
Clc1ccccc1C1CC(c2ccccc2)=Nc2ccccc2N1 (stereo not given)	?	.	1%	-22%	-9	20µM*
CC(=O)NS(=O)(=O)c1cccnc1Nc1cccc(Cl)c1	-1%	9	-5%	0%	-12	-7%
Cc1cccc(C(C)C)c1NC(=O)c1ccc2c(c1)CCN2S(C)(=O)=O	.	.	.	4%	.	-1%
O=c1n(-c2ccccc2)c(=O)n2n1CCCC2	?	1	16µM*	1%	-3	-8%
O=S(=O)(Nc1cccc(-c2ccc(N3CCOCC3)nn2)c1)c1ccc(F)c(C(F)(F)F)c1	.	.	.	-3%	.	2%
CCOC(=O)C1(CCc2ccccc2)CCN(C(=O)c2occc2C)CC1	-12%	-12	1.6µM*	-1%	-13	?
Cc1cc(=O)[nH]c(N=N/C(=N/Nc2ccc(O)cc2)c2ccccc2)n1	?	112	-2%[9.22 µM]	1%	2	-2%
O=C(Nc1nnc(-c2ccc(F)cc2)o1)c1cc(Cl)sc1Cl	1µM*	9	29%	2%	-4	1%
COc1ccc(Nc2nc(Nc3ccc(OC)cc3OC)nc(N3CCOCC3)n2)c(OC)c1	.	.	.	3%	.	-4%
O=S(=O)(c1ccccc1)c1ncc(C(F)(F)F)cc1Cl	6.3µM*	-106*	?	-9%	10	-1%
CC(=O)c1cccc(NC(=O)CSc2nc(N3CCCCC3)nc(N3CCCCC3)n2)c1	5%	19	2.2µM*	1%	36	13%
OC(COc1ccc(Br)cc1)CN1CCC(Cc2ccccc2)CC1 (stereo not given)	?	-68*	?	2%	-20	-11%
COc1cccc(Nc2c3c(nc4c(-c5ccccc5)c(C)nn24)CCC3)c1	21µM*	1	?	1%	13	-17%
Cc1ccc(NC(=O)c2ccc(NCCCN3CCOCC3)c([N+](=O)[O-])c2)cc1Cl	?	-67*	?	-5%	4	-10%
Cc1cccc(N/C=C/c2onc(C)c2[N+](=O)[O-])c1	36%	3	0%[9.22 µM]	-28%	-10	-10%
Cc1c(C(=O)O)sc2nc(-c3cccs3)cc(C(F)(F)F)c12	16%	-10	-17%	1%	5	-17%
Cc1cc(NC(=O)c2ccccc2F)n(-c2nc3ccccc3[nH]2)n1	?	4	5%	-1%	2	-15%
COc1ccc(N2CCN(C(=O)c3ccc(-c4nc(COc5ccccc5)c(C)o4)cc3)CC2)cc1	.	.	.	5%	.	2%
Cc1cc(C)c2nc(C)cc(Nc3ccc(C(=O)N(C)C)cc3)c2c1	1%	12	-2%	-12%	-27	-11%
CC(c1ccc(N(C)C)cc1)c1ccnc2ccccc12 (stereo not given)	.	.	.	-7%	.	.
Brc1ccc2[nH]c3c(c2c1)CCC3	-1%	-21	14%	4%	12	-23%
SMILES	MCF10A rerep	IL-1B inflam inh	SW480 rereplic	Vif-APOBEC3G blk	Giardia killer	Vif-APOBEC3F blk
O=C(NCCCN1CCOCC1)c1ccc(Cl)c([N+](=O)[O-])c1	?	-2	-33%	-3%	-9	8%
COc1ccc2c(c1)c(/C=C/c1cc[n+](C)cc1)cn2C	-8%	-3	0%	?	2	?
ON=C1c2ccccc2-c2ccc(F)cc21	17%	-12	1%	0%	-2	11%
O=C(Cc1ccc(Br)cc1)NCc1ccccc1	5.8µM*	33	5.8µM*	?	19	?
CCn1c(N2CCN(S(=O)(=O)c3ccccc3C(F)(F)F)CC2)nc2ccccc21	?	-52*	11%	0%	7	-20%
CC(=O)OCc1cnc(C)c2oc(=O)c(C(=O)Nc3ccc(F)cc3C)cc12	.	.	.	-3%	.	-7%
Cc1c2ccccc2nc2ccccc12	-2%	-23	-5%	3%	9	-17%
CN1CCN(c2ccccc2NC(=O)c2cccc(OCc3ccccc3)c2)CC1	1%	-65*	5%	-10%	-4	-5%
O=C(NCCc1c[nH]c2ccccc12)c1cc([N+](=O)[O-])cc([N+](=O)[O-])c1	12%	16	-16%	-5%	-10	-4%
O=C1CSC2(C(=O)N(Cc3c(F)cccc3Cl)c3ccccc32)N1c1ccc(F)c(F)c1 (stereo not given)	.	.	.	5%	.	-1%
Cc1ccc2scc(N3CCCCC3)c(=O)c2c1	.	.	.	4%	.	5%
Cc1sc2ncnc(N3CCC(C(=O)N(C)CC(=O)Nc4ccc(Cl)c(C(F)(F)F)c4)CC3)c2c1C	?	-55*	-423%	2%	-9	-22%
COc1cccc(/C=N/NC(=O)COc2cccc3cccnc23)c1O	?	120	13µM*	-17%	-7	0%
CC1=NNC(=O)/C1=C\c1cn(-c2ccccc2)nc1-c1ccc(F)cc1	4.6µM*	-100*	?	?	14	-27%
COc1ccc(C(=O)NC(C)CCc2ccccc2)cc1 (stereo not given)	-4%	-1	2%	1%	-5	-1%
CCOC(=O)c1c(NC(=O)CSc2ncccn2)sc2c1CC(C)(C)NC2(C)C	7%	-57*	-4%	1%	0	2%
O=C(/C=C/c1ccc2c(c1)OCO2)NC1CCCC1	-5%	-1	-2%	1%	-13	-7%
COC(=O)[C@@H]1C[C@@]2(O)[C@@H](O)[C@@H](O)[C@@H](O)C[C@H]2N1Cc1ccc(-c2ccccc2)cc1	1%	.	-4%	1%	-4	1%
